Holding throughout (experiment): NCI-60 one-dose screen, 48 h (100 = growth as untreated, 0 = no growth, -100 = all killed)
Common to all, as to conditions: 10 µM unless noted

Assay [1] relates to T-47D breast.
Assay [2] deals with BT-549 breast.
The test system of assay [3] is MDA-MB-435 melanoma.
In assay [4] the test system is SW-620 colon.
Assay [5] concerns MCF7 breast.
The test system of assay [6] is HCT-116 colon.
The test system of assay [7] is HCC-2998 colon.
For assay [8], the system named is KM12 colon.

The panel holds about 83,000 compounds, 20% with a hit somewhere; the sample as a whole holds those more often.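 Compound tested at a single concentration for 48 hours in 96-well plates; a percent growth value below 10 was scored as active.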 A number with no mark means an inactive call. Activity calls are given as the source filed them.

As to `O=C1Nc2ccccc2[C@]12CC(c1ccccc1)=NN2`, the growth is 66.6% in assay [1]; 59.3% in assay [2]; -1.7% (active) in assay [3]; 23.4% in assay [4]; 29.5% in assay [5]; 26.2% in assay [6]. Moreover, the growth in assay [7] was 65%; in assay [8], 31.9%.
As for `CNC(=O)c1cc(Oc2ccc3c(c2)sc2nc(-c4cc(OC)c(OC)c(OC)c4)cn23)ccn1`, the growth in assay [1] was -4.73% (active); in assay [2], 24%; in assay [3] it was 51.7%; in assay [4], 77.4%; in assay [5], 32.1%; in assay [6], 55.2%. Further, the values for the growth in assay [7] and in assay [8] were 74.6% and 66.3%, respectively.
Turning to `CN1CCN(c2ccc(C(=O)Nc3cccc(C#Cc4cccc5[nH]nc(N)c45)c3)cc2C(F)(F)F)CC1`, the growth is -48.3% (active) in assay [1]; 71.4% in assay [2]; -88.8% (active) in assay [3]; -73.5% (active) in assay [4]; -71.6% (active) in assay [5]; -83.4% (active) in assay [6]. Also, the growth was -75.1% (active) in assay [7] and -57% (active) in assay [8].
Turning to `COc1ccc(-c2nnc(-c3ccc4c(c3)nc(-c3ccncc3)n4C3CCCCC3)o2)cc1`, the growth in assay [1] was 30.8%; in assay [2], 54.6%; in assay [3], 75.9%; in assay [4] it was 95.9%; in assay [5] it was 65.6%; in assay [6], 62.3%. The values for the growth in assay [7] and in assay [8] were 88.8% and 71.9%, respectively.
In the case of `O=C1/C(=C/c2ccc(Cl)cc2)COc2ccc(O)cc21`, the growth was 83.5% in assay [1]; 80.5% in assay [2]; 64.7% in assay [3]; 2.28% (active) in assay [4]; 5.46% (active) in assay [5]; 4.5% (active) in assay [6]. Moreover, the growth in assay [7] is 83.8%; in assay [8], 20.3%.
For `C=C(C)[C@@H]1CC[C@]2(C(=O)OC)CC[C@]3(C)[C@H](CC[C@@H]4[C@@]5(C)C/C(=C/NC(N)=S)C(=O)C(C)(C)[C@@H]5CC[C@]43C)[C@@H]12`, the growth in assay [1] was 60.9%; in assay [2], 126%; in assay [3], 93.7%; in assay [4], 87.3%; in assay [5], 80.7%; in assay [6], 74.4%. Also, the results for the growth in assay [7] and in assay [8] were 99.4% and 82.6%, respectively.
In the case of `Cn1c(=O)c2[nH]c(N/N=C/c3ccccc3Br)nc2n(C)c1=O`, the growth in assay [1] was 108%; in assay [2] it was 99%; in assay [3], 113%; in assay [4] it was 109%; in assay [5], 91.4%; in assay [6], 103%. Besides, the growth in assay [7] was 118%; in assay [8] it was 98.6%.
Turning to `COC(=O)c1n[nH]c2ccc3nc(-c4cn[nH]c4C(F)(F)F)c4c(c3c12)CCCC4`, the growth in assay [1] is 57%; in assay [2], 35.5%; in assay [3], 39.3%; in assay [4], 28.3%; in assay [5], 53%; in assay [6] it was 22.9%. The growth was 15.7% in assay [7] and 26.8% in assay [8].
For `CS(=O)(=O)Nc1cc(-c2ccc3ncnc(Nc4c(Cl)ccc5c4OCO5)c3c2)cnc1Cl`, the growth in assay [1] was -30.6% (active); in assay [2], -26% (active); in assay [3], -24.9% (active); in assay [4], 2.07% (active); in assay [5] it was 0.196% (active); in assay [6], -22.6% (active). In addition, the growth in assay [7] was -36% (active); in assay [8], -39.7% (active).
For the molecule `CC(C)OC(=O)c1ccc2[nH]c(O)c(C(=Nc3ccc(N(C)C(=O)CN4CCN(C)CC4)cc3)c3ccccc3)c2c1`, the growth in assay [1] is -47.7% (active); in assay [2] it was -78.8% (active); in assay [3], -92.6% (active); in assay [4] it was -64.6% (active); in assay [5], -65.5% (active); in assay [6], -47.9% (active). In addition, the growth in assay [7] is -84.2% (active); in assay [8], -43.2% (active).
For the molecule `O=C1c2cccnc2C(=O)c2c1c(C(=O)NCCCN1CCCCC1)c1ccccn21`, the growth in assay [1] was -48.6% (active); in assay [2] it was 13.7%; in assay [3], -80.5% (active); in assay [4], -66% (active); in assay [5], -49.5% (active); in assay [6] it was -57.6% (active). Further, the values for the growth in assay [7] and in assay [8] were -56.7% (active) and -17.8% (active), respectively.
With `CCN1C(=O)N(CC)C2C1NN=c1s/c(=C\c3ccc(Cl)cc3Cl)c(=O)n12` (stereo not given), the growth is 58.8% in assay [1]; 15.9% in assay [2]; -24.8% (active) in assay [3]; 20.5% in assay [4]; 14% in assay [5]; 9.71% (active) in assay [6]. The results for the growth in assay [7] and in assay [8] were 7.2% (active) and 7.47% (active), respectively.
For the molecule `N#CC1CCc2c(c(-c3cn[nH]c3C(F)(F)F)nc3c(F)cc4[nH]ncc4c23)C1` (stereo not given), the growth in assay [1] is 1.96% (active); in assay [2] it was -11.6% (active); in assay [3], 7.99% (active); in assay [4], 8.48% (active); in assay [5], 12.9%; in assay [6], 5.5% (active). Moreover, the growth in assay [7] is 44%; in assay [8] it was 13.6%.
As to `COc1ccc(-c2nc3c(c(-c4ccccc4)nn3-c3ccccc3)c(-c3ccc(N4CCOCC4)cc3)c2C#N)cc1`, the growth was 94.3% in assay [1]; 95.3% in assay [2]; 99.2% in assay [3]; 90.4% in assay [4]; 84.6% in assay [5]; 96% in assay [6]. Further, the growth in assay [7] was 108%; in assay [8] it was 104%.
Consider `O=C(/C=C/c1ccc(Cl)cc1)c1cccc(Nc2nc(Nc3ccccc3)nc(Nc3ccccc3)n2)c1`, for which the growth was 55.6% in assay [1]; 118% in assay [2]; 102% in assay [3]; 98.8% in assay [4]; -16.9% (active) in assay [5]; 29.5% in assay [6]. The results for the growth in assay [7] and in assay [8] were 88.8% and 86%, respectively.
Consider `CN(C)CCCn1c2c(c3ncccc3c1=O)C(=O)c1ccccc1-2`, for which the growth in assay [1] is 47.8%; in assay [2], 67.3%; in assay [3], 64%; in assay [4], 24%; in assay [5] it was 11.8%; in assay [6] it was 11.2%. Besides, the results for the growth in assay [7] and in assay [8] were 63.9% and 40.9%, respectively.
For the molecule `S=C(Nc1ccc(-c2nc(N3CCOCC3)c3cccn3n2)cc1)Nc1cccnc1`, the growth in assay [1] was -4.82% (active); in assay [2], 32.8%; in assay [3] it was 31.8%; in assay [4] it was 46.7%; in assay [5], 20.4%; in assay [6] it was 17.3%. Further, the growth in assay [7] is 32.9%; in assay [8], 28.1%.
Take `CC(C)(C)n1cc(-c2ccnc(NCCNS(=O)(=O)c3cccc4ccccc34)c2)c(-c2cccc(F)c2)n1`: the growth in assay [1] was -12.6% (active); in assay [2], -80.9% (active); in assay [3], -31.8% (active); in assay [4] it was -26% (active); in assay [5] it was -35% (active); in assay [6] it was -87.2% (active). Also, the results for the growth in assay [7] and in assay [8] were -41.8% (active) and -14% (active), respectively.
Consider `COC(=O)[C@H]1CCCN1C[C@@H](O)CN1C(=O)/C(=C\c2cc(OC)c(OC)c(OC)c2)c2ccccc21`, for which the growth in assay [1] is 86.7%; in assay [2], 111%; in assay [3], 96.5%; in assay [4], 95.7%; in assay [5], 70.5%; in assay [6], 92.8%. Also, the growth in assay [7] was 102%; in assay [8] it was 98.9%.
With `C[C@]12CC[C@@H]3c4ccc(O)c([N+](=O)[O-])c4CC[C@H]3[C@@H]1CCC2=O`, the growth in assay [1] is 115%; in assay [2], 78.3%; in assay [3], 95.4%; in assay [4], 100%; in assay [5], 112%; in assay [6], 105%. For the same molecule, the values for the growth in assay [7] and in assay [8] were 94.1% and 91.1%, respectively.
Take `CCc1n(Cc2ccc3ccccc3c2)cc[n+]1Cc1ccc2ccccc2c1`: the growth is -10.2% (active) in assay [1]; -2.05% (active) in assay [2]; -22.1% (active) in assay [3]; 16% in assay [4]; 2.44% (active) in assay [5]; 4.69% (active) in assay [6]. Also, the growth in assay [7] was -6.82% (active); in assay [8] it was -52.2% (active).
Turning to `COc1ccc(C(=O)Nc2cccc(C3CC(=O)c4c(cc(OC)c(OC)c4OC)O3)c2)cc1` (stereo not given), the growth in assay [1] is 7.66% (active); in assay [2], 34.7%; in assay [3], -47.3% (active); in assay [4], 27.3%; in assay [5], 15.2%; in assay [6], 10.9%. Besides, the growth in assay [7] is 64.9%; in assay [8] it was 13.8%.
As to `CS(=O)(=O)Nc1cc(-c2ccc3ncnc(Nc4ccc5c(cnn5Cc5ccccn5)c4)c3c2)cnc1Cl`, the growth in assay [1] is 18.5%; in assay [2], 56.7%; in assay [3] it was 77.5%; in assay [4], 84.3%; in assay [5], 36%; in assay [6], 92.9%. In addition, the growth in assay [7] was 80.4%; in assay [8], 95.4%.
As for `Cc1oc(-c2ccc(Cl)cc2)nc1/C=C/C(=O)c1ccccc1`, the growth is 79.5% in assay [1]; 84.8% in assay [2]; 103% in assay [3]; 104% in assay [4]; 49.9% in assay [5]; 99.5% in assay [6]. For the same molecule, the growth in assay [7] was 103%; in assay [8] it was 100%.
As to `Clc1ccc2c(c1)N(c1ncnc3ccc(-c4cnc5[nH]ncc5c4)cc13)CC2`, the growth in assay [1] was 0.466% (active); in assay [2], 22.6%; in assay [3] it was 31.1%; in assay [4], 47.4%; in assay [5], 18.2%; in assay [6] it was 35.8%. For the same molecule, the results for the growth in assay [7] and in assay [8] were 36.6% and 36.4%, respectively.
Regarding `CC1(C)CCC(S(=O)(=O)c2ccc3c(c2)/C(=N\O)c2cc(S(=O)(=O)N4CCC(O)(c5cccc(C(F)(F)F)c5)CC4)ccc2-3)CC1`, the growth in assay [1] was -83.4% (active); in assay [2], -80.8% (active); in assay [3], -93.5% (active); in assay [4], -92.9% (active); in assay [5] it was -70.9% (active); in assay [6] it was -87.7% (active). Moreover, the results for the growth in assay [7] and in assay [8] were -82.9% (active) and -86.7% (active), respectively.
With `C#Cc1ccc(NC(=O)c2ccc(/C=C/C(=O)c3nccn3C)cc2)cc1`, the growth is 0.0135% (active) in assay [1]; -78.5% (active) in assay [2]; -44.7% (active) in assay [3]; -73.3% (active) in assay [4]; -45.4% (active) in assay [5]; -62.6% (active) in assay [6]. Further, the values for the growth in assay [7] and in assay [8] were -89.2% (active) and -64.1% (active), respectively.
Take `CN(C)c1ccc(Nc2cc(-c3cccc(OC(F)(F)F)c3)nc3ccc(N4CCCC4)cc23)cc1`: the growth in assay [1] is 70.5%; in assay [2] it was -49.6% (active); in assay [3], -73.6% (active); in assay [4], -48.1% (active); in assay [5] it was -14.7% (active); in assay [6], -31.2% (active). Further, the growth in assay [7] was 91.1%; in assay [8], -45.5% (active).
On to `CCn1c(=S)sc2c(Nc3ccc(F)cc3)nc(-c3cccnc3)nc21`, for which the growth was 30.5% in assay [1]; 54.2% in assay [2]; 81.1% in assay [3]; 90.6% in assay [4]; 73.1% in assay [5]; 21.4% in assay [6]. Further, the growth in assay [7] is 86.1%; in assay [8], 69.7%.
With `Cn1ccnc1C(=O)C(=O)Nc1ccc(CC(=O)Nc2ccccc2)cc1`, the growth was 112% in assay [1]; 103% in assay [2]; 101% in assay [3]; 102% in assay [4]; 92.1% in assay [5]; 114% in assay [6]. In addition, the growth in assay [7] is 106%; in assay [8] it was 105%.

The values are drawn from PubChem BioAssay (NCI).
